The text below walks through data of PubChem BioAssay.

Assay [1] is described as follows: antimalarial activity against Dd2 strain (AID 2302;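 active means growth inhibition above 50% at the single 2 µM test dose, taken to imply half-maximal potency below 2 µM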;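 further: 0% = DMSO untreated growth and 100% = chloroquine plus artemisinin killed control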). The following applies: P. falciparum Dd2 in RBCs, LDH growth readout, 72 h; at 2 µM; stronger effect = higher value.
Assay [2] in a line: human hepatoma cell viability loss – ATP luminescence, cytotoxicity control for P. falciparum antimalarial project, primary screen (AID 2303;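 active means inhibition above 50%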;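 further: 0% = DMSO wells and 100% = digitonin-killed cells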). The conditions noted are these: HepG2 viability, 24-48 h, at 10 µM, stronger effect = higher value.
For assay [3], the target named is L-lactate dehydrogenase (Plasmodium falciparum (isolate CDC / Honduras)) (UniProt Q27743). The assay is described as follows: PfLDH activity inhibition – cell lysate, 3D7 strain, counter-screen for P. falciparum growth inhibition project (AID 2304; call rule not given here;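 further: 0% = vehicle and 100% = reference inhibitor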). The following applies: P. falciparum 3D7 crude extract, LDH APAD/NBT absorbance; at 2 µM; stronger effect = higher value.
Chain of L-lactate dehydrogenase (Plasmodium falciparum (isolate CDC / Honduras)) (Q27743 whole entry, looked up): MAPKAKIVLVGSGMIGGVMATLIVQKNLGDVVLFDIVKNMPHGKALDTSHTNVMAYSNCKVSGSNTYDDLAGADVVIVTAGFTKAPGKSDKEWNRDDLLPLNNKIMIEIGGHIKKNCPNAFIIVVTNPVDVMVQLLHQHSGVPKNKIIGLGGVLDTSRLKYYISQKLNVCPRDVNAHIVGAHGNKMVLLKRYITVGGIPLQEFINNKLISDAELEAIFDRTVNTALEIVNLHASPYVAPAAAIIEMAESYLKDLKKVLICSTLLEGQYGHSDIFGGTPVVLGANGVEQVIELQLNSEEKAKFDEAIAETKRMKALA
Assay [4] can be described thus: inhibition of 3D7 malaria parasite growth – strain 3D7 (AID 2306; call rule not given here;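 further: 0% = DMSO wells and 100% = chloroquine plus artemisinin control wells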). The conditions noted are these: P. falciparum 3D7 erythrocytic growth, LDH absorbance, 72 h; at 2 µM; stronger effect = higher value.
Assay [5] concerns the target Calcium-dependent protein kinase 1 (Plasmodium falciparum (isolate 3D7)) (UniProt P62344). The assay can be described thus: PfCDPK1 kinase inhibitors, biochemical, TCAMS library (AID 1159585; cut-off not given, nearly all actives have IC50 up to about 0.98 µM;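 further: inhibitors leave more ATP so luminescence rises with inhibition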). The following applies: recombinant PfCDPK1, Kinase-Glo ATP depletion luminescence. (In Kinase-Glo more light means more ATP remaining.)
The target of assay [6] is Plasmodium falciparum protein kinase 6 (PK6, PF3D7_1337100) (UniProt Q8IDW1). The assay is described as follows: PfPK6 kinase inhibitors, biochemical, TCAMS library (AID 1159586; call rule not given here). The conditions noted are these: recombinant PfPK6, Kinase-Glo ATP depletion luminescence.
Chain of Plasmodium falciparum protein kinase 6 (PK6, PF3D7_1337100) (Q8IDW1 1-305): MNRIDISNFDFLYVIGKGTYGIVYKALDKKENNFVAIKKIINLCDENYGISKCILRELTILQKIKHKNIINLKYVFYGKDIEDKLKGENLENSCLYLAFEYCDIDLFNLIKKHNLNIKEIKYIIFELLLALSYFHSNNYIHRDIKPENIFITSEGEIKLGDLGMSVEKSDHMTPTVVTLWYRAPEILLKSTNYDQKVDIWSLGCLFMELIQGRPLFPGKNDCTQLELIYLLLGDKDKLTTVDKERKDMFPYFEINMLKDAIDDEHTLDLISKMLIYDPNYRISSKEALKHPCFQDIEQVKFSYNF
Assay [7] concerns the target Protein kinase 7 (PK7), Plasmodium falciparum 3D7 (PF3D7_0213400) (UniProt Q7YTF7). The assay can be described thus: inhibition of Plasmodium PK7 catalytic activity – biochemical, TCAMS antimalarial set, Kinase-Glo luminescence (AID 1159587; call rule not given here). The following applies: recombinant PfPK7, Kinase-Glo ATP depletion luminescence.
In assay [8] the target is Calcium-dependent protein kinase 4 (Plasmodium falciparum (isolate 3D7)) (UniProt Q8IBS5). The assay is described as follows: PfCDPK4 kinase inhibitors, biochemical, TCAMS library (AID 1159588; cut-off not given, nearly all actives have IC50 up to about 0.91 µM). The following applies: recombinant PfCDPK4, Kinase-Glo ATP depletion luminescence.
Chain of Calcium-dependent protein kinase 4 (Plasmodium falciparum (isolate 3D7)) (Q8IBS5 whole entry, looked up): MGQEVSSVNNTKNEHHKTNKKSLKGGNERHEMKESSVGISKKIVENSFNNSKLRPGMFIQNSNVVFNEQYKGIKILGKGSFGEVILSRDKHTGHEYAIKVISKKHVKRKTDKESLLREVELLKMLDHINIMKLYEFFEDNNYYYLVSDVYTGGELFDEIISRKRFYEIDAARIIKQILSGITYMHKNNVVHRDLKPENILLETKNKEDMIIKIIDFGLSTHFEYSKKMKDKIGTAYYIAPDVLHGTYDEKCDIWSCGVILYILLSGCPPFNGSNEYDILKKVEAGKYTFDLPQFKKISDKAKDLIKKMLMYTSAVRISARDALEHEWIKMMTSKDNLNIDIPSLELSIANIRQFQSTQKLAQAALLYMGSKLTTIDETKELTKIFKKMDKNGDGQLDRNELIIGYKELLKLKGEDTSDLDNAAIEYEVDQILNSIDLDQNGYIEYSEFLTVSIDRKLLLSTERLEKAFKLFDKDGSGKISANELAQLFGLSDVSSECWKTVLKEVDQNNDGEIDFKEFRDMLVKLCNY
Assay [9] can be described thus: viability loss in pontine glioma line – cell-based, SU-DIPG-XVII, MIPE5.0, CellTiter-Glo, qHTS, dose response (AID 1347060; cut-off not given, nearly all actives have AC50 up to about 26 µM;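 further: cells exposed to compound for 48 hours before viability readout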). The following applies: CellTiter-Glo ATP luminescence.
A short description of assay [10]: viability loss in pontine glioma line – cell-based, SU-DIPG-IV, MIPE4.0, CellTiter-Glo, qHTS, dose response (AID 1347063; cut-off not given, nearly all actives have AC50 up to about 30 µM;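 further: compound exposure lasted 48 hours before the viability readout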). The following applies: CellTiter-Glo ATP luminescence.
Assay [11] can be described thus: viability loss in pontine glioma line – cell-based, SU-DIPG-XIII, MIPE5.0, CellTiter-Glo, qHTS, dose response (AID 1347064; cut-off not given, nearly all actives have AC50 up to about 23 µM;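 further: cells exposed to compound for 48 hours before the viability read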). The following applies: CellTiter-Glo ATP luminescence.
Assay [12] in a line: viability loss in pontine glioma line – cell-based, SU-DIPG-XXV, MIPE5.0, CellTiter-Glo, qHTS, dose response (AID 1347065; cut-off not given, nearly all actives have AC50 up to about 26 µM;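 further: cells exposed to compound for 48 hours before ATP readout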). The conditions noted are these: CellTiter-Glo ATP luminescence. (In general: ATP-based viability assays read luminescence as a measure of living cells.)
The nature of assay [13]: growth inhibition of DIPG cells – cell-based, MIPE4.0 library, CellTiter-Glo luminescence, qHTS (AID 1347066; cut-off not given, nearly all actives have AC50 up to about 30 µM;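 further: cells exposed to compound for 48 hours before readout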). The following applies: SU-DIPG-VI viability, CellTiter-Glo ATP luminescence.
Assay [14] can be described thus: JHH-DIPG-1 glioma cell viability, MIPE5.0 library, CellTiter-Glo luminescence, qHTS (AID 1347067; cut-off not given, nearly all actives have AC50 up to about 26 µM;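 further: cells exposed to compound for 48 hours before readout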). The conditions noted are these: JHH-DIPG-1 glioma viability, CellTiter-Glo ATP luminescence.
Assay [15] can be described thus: viability loss with induced miR-34 in A549 – imaging, A549 dox-inducible miR-34, nuclei and caspase counts, primary screen (AID 1347080;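 active means compounds whose cell count with miR-34 switched on is under 0.7 times the count with it off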). The conditions noted are these: A549 miR-34 inducible, Hoechst nuclei count, 48 h.
A short description of assay [16]: compounds altering HSF1 focus formation in cells – imaging, Selleck Cancer Library (AID 1347162; in the data active means plate-normalised HSF1 focus index below about 0.46). The following applies: human cells, HSF1 nuclear foci imaging, at 10 µM; SSMD: measured here: HSF1 foci SSMD mean; cell count: measured here: cell number; plate-normalised HSF1 focus index: stronger effect = lower value.
Assay [17] in a line: MELAS cybrid and Rieske KO viability enhancers – cell-based, MELAS cybrids, Rieske KO mouse fibroblasts, CellTiter-Glo, primary screen (AID 1508586;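 active means mean z-score across replicates of 1.96 or higher in either the MELAS or the Rieske mutant cell line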;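 further: z relative to plate mean and SD of compound and empty wells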). The conditions noted are these: low glucose.
Assay [18] is described as follows: drug combination growth inhibition, ovarian cancer – cell-based, oncology-focused library, rucaparib conditional, profiling panel (AID 1508598). The conditions noted are these: patient-derived ovarian cancer cells, CellTiter-Glo viability, 144 h, stronger effect = lower value.

Records with an inconclusive call do not appear. For part of these data: Measured potencies and affinities stand elsewhere. Activity calls are given as the source filed them.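 How the source made its calls, unless noted: active means normalized viability below 100% at a tested concentration; inactive means the rest.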

Chain of Protein kinase 7 (PK7), Plasmodium falciparum 3D7 (PF3D7_0213400) (Q7YTF7 1-343): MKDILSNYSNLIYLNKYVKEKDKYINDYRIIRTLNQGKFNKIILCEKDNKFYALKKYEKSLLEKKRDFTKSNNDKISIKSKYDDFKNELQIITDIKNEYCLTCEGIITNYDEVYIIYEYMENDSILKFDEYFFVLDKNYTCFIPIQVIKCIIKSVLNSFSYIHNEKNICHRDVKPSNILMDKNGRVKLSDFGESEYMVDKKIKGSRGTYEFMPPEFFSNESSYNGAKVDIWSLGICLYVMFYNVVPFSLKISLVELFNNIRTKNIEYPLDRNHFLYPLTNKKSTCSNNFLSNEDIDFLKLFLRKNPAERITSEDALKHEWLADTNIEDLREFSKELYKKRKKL
Chain of Calcium-dependent protein kinase 1 (Plasmodium falciparum (isolate 3D7)) (P62344 whole entry, looked up): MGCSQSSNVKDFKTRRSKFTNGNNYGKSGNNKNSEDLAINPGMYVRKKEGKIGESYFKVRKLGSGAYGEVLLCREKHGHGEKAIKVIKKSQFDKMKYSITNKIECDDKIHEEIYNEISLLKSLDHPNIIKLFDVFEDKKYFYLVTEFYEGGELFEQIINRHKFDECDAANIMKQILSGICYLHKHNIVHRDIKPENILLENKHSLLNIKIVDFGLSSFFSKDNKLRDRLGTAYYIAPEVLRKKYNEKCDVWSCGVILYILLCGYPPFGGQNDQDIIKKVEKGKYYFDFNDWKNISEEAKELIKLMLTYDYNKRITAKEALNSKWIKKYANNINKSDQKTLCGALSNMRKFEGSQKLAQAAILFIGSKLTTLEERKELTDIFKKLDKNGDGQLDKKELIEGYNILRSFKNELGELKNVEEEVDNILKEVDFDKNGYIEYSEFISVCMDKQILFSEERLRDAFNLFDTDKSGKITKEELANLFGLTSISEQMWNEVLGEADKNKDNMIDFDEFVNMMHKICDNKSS

For `FC(F)c1nc2ccccc2n1-c1nc(N2CCOCC2)nc(N2CCOCC2)n1`, the growth inhibition in assay [1] and in assay [4] was 99% (active) throughout. The inhibition in [2] was 47% (inactive); in [3], -2% (inactive). The result in assay [5], in assay [6], in assay [7] and in assay [8] was inactive. Also, the AC50 is 0.742 µM (active) in assay [9]; 0.235 µM (active) in assay [10]; 0.833 µM (active) in assay [11]; 0.417 µM (active) in [12]; 3.32 µM (active) in [13]; 2.95 µM (active) in assay [14]. Further, the fold change is 0.814 (inactive) in assay [15] (stronger effect = lower value, cell number ratio, induced over uninduced) and 0.918 in assay [15] (measured here: relative caspase fold change +Dox/-Dox). The cell count in [15] (measured here: total cells with miR-34 induction, stronger effect = lower value) came to 1920; in assay [15] (measured here: total cells without miR-34 induction), 2350; in [16], 6850. Moreover, the SSMD in assay [16] was -0.274. Moreover, the plate-normalised HSF1 focus index in assay [16] was 0.994 (inactive). Moreover, the z-score is 2.99 (active) in [17] (MELAS cybrid survival, CellTiter-Glo 48 h, stronger effect = higher value) and -0.193 in assay [17] (Rieske KO mouse fibroblast survival, CellTiter-Glo 72 h). For the same compound, the viability in assay [18] (at 0.000305 µM, OCI-C5x cells, with rucaparib 10 µM, 100% = cells with rucaparib alone) was 125% (inactive); in assay [18] (at 0.000305 µM, OCI-C5x cells, without rucaparib), 124% (inactive); in assay [18] (at 0.000305 µM, OCI-P5x cells, with rucaparib 20 µM, 100% = cells with rucaparib alone) it was 88.5% (active); in assay [18] (at 0.000305 µM, OCI-P5x cells, without rucaparib), 82.7% (active); in assay [18] (at 0.00122 µM, OCI-C5x cells, without rucaparib), 119% (inactive); in [18] (at 0.00122 µM, OCI-P5x cells, with rucaparib 20 µM, 100% = cells with rucaparib alone), 75.5% (active). The viability in assay [18] (at 0.00122 µM, OCI-P5x cells, without rucaparib) is 34.1% (active); in [18] (at 0.00488 µM, OCI-C5x cells, with rucaparib 10 µM, 100% = cells with rucaparib alone) it was 115% (inactive); in assay [18] (at 0.00488 µM, OCI-C5x cells, without rucaparib), 120% (inactive); in assay [18] (at 0.00488 µM, OCI-P5x cells, with rucaparib 20 µM, 100% = cells with rucaparib alone), 93.4% (active); in assay [18] (at 0.00488 µM, OCI-P5x cells, without rucaparib), 97.4% (active); in [18] (at 0.0195 µM, OCI-C5x cells, with rucaparib 10 µM, 100% = cells with rucaparib alone), 122% (inactive). Further, the viability is 116% (inactive) in assay [18] (at 0.0195 µM, OCI-C5x cells, without rucaparib); 94.1% (active) in assay [18] (at 0.0195 µM, OCI-P5x cells, with rucaparib 20 µM, 100% = cells with rucaparib alone); 90.9% (active) in assay [18] (at 0.0195 µM, OCI-P5x cells, without rucaparib); 126% (inactive) in assay [18] (at 0.0781 µM, OCI-C5x cells, with rucaparib 10 µM, 100% = cells with rucaparib alone); 117% (inactive) in assay [18] (at 0.0781 µM, OCI-C5x cells, without rucaparib); 89.9% (active) in assay [18] (at 0.0781 µM, OCI-P5x cells, with rucaparib 20 µM, 100% = cells with rucaparib alone). In addition, the viability in assay [18] (at 0.0781 µM, OCI-P5x cells, without rucaparib) is 93% (active); in [18] (at 0.313 µM, OCI-C5x cells, with rucaparib 10 µM, 100% = cells with rucaparib alone) it was 128% (inactive); in assay [18] (at 0.313 µM, OCI-C5x cells, without rucaparib), 111% (inactive); in assay [18] (at 0.313 µM, OCI-P5x cells, with rucaparib 20 µM, 100% = cells with rucaparib alone), 88.2% (active); in assay [18] (at 0.313 µM, OCI-P5x cells, without rucaparib), 84.5% (active); in assay [18] (at 1.25 µM, OCI-C5x cells, with rucaparib 10 µM, 100% = cells with rucaparib alone) it was 107% (inactive). In addition, the viability in assay [18] (at 1.25 µM, OCI-C5x cells, without rucaparib) is 126% (inactive); in assay [18] (at 1.25 µM, OCI-P5x cells, with rucaparib 20 µM, 100% = cells with rucaparib alone), 42% (active); in assay [18] (at 1.25 µM, OCI-P5x cells, without rucaparib), 62.9% (active); in assay [18] (at 5 µM, OCI-C5x cells, with rucaparib 10 µM, 100% = cells with rucaparib alone), 25.2% (active); in [18] (at 5 µM, OCI-C5x cells, without rucaparib), 45.8% (active); in assay [18] (at 5 µM, OCI-P5x cells, with rucaparib 20 µM, 100% = cells with rucaparib alone) it was 8.53% (active). Moreover, in assay [18] (at 5 µM, OCI-P5x cells, without rucaparib), the viability is 15.4% (active).

Consider `COc1ccc(-n2ccnc2SCC(=O)Nc2cc(C)ccc2C)c(OC)c1`, for which the growth inhibition in [1] was 93% (active); in [4] it was 94% (active). Moreover, the inhibition in assay [2] was 2% (inactive); in assay [3], -3% (inactive). Besides, the outcome in [5], in assay [6], in assay [7] and in assay [8] was inactive.

For `CN1CCC(C(=O)Nc2ccc(-c3cccc(-c4nc5ccc(C(F)(F)F)cc5[nH]4)c3)cc2)CC1`, the values for the growth inhibition in [1] and in assay [4] were 97% (active) and 100% (active), respectively. Besides, the inhibition in assay [2] was 28% (inactive); in assay [3] it was 0% (inactive). The result in assay [5], in [6], in assay [7] and in assay [8] was inactive.

For the compound `CC(=O)Nc1cccc(C(=O)Nc2cccc(-c3cccc(-c4nc5ccccc5[nH]4)c3)c2)c1`, the growth inhibition was 66% (active) in assay [1] and 100% (active) in assay [4]. Besides, the inhibition in assay [2] was 41% (inactive); in assay [3], -5% (inactive). The result in assay [5], in [6], in assay [7] and in [8] was inactive.

Broadly, the inhibition is the relative decrease from the control value, in per cent. For orientation: AC50 means the concentration at which the activity in the assay is half-maximal. As a reminder, the viability is a read-out of living cells in per cent, often relative to untreated cells.
